This is a sample that favours compounds with a hit; in the whole collection about 6.5% have one here.
HT1080 IDH1KD tx – HT-1080 IDH1 knockdown cell toxicity (counter line); HT-1080 IDH1 knockdown viability, ATP luminescence, 48 h; Potency, µM (series often up to 46.1 µM), without a hit: top-dose activity, negative = toxicity, actives largely listed as cytotoxic; actives 2% (n = 360,000);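 also: potency is read from the fitted curve at half-maximal effect; 0% = DMSO wells and -100% = cell-free medium wells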
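After a 2 h attachment period, IDH1KD HT-1080 cells took pin-transferred compound for 48 h at 37 °C; ATP-based luminescence after 10 min room-temperature reagent incubation reported viability.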
HT1080NT lethal – kills 2HG-producing HT-1080-NT fibrosarcoma cells; HT-1080-NT fibrosarcoma viability, CellTiter-Glo ATP luminescence, 48 h; Potency, µM (doses to about 46.1 µM), inactives show top-dose activity, negative = less viability, most hits filed as cytotoxic; actives 1.6% (n = 360,000);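 also: NT is the 2HG producing partner of a matched IDH1 knockdown line; potency is read from the fitted curve at half-maximal effect; 0% = DMSO-treated cells and -100% = media-only wells without cells; nearly all actives have a fitted effect of over 55% in size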
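Fibrosarcoma NT cells, 750 per well in 5% FBS RPMI, were exposed to compound for 48 hours. Viability: CellTiter-Glo luminescence.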
HepG2 tox – HepG2 cytotoxicity, counter-screen for TGF-b inhibitors; Potency, µM (top dose mostly 46.1 µM), for inactives: at the top dose activity change, negative = cytotoxicity, usual class: cytotoxic; actives 0.76% (n = 410,000); HepG2 CAGA-GFP viability, ATP luminescence, 18 h; also: potency is read from the fitted curve at half-maximal effect
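HepG2 CAGA-GFP cells (1000/well, DMEM with 1% FBS) received compound, then TGF-beta at 500 pg/mL final, and were incubated 18 hours at 37 degrees C. Viability was read by CellTiter-Glo luminescence. Media-only wells were set as complete cell-killing and DMSO as no toxicity.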
TGFb SMAD3 inh – inhibitors of TGF-b signaling; HepG2 CAGA-GFP TGF-b/SMAD3 reporter, GFP fluorescence, 18 h; TGF-beta stimulated, 500 pg/mL final; Potency, µM (doses to about 46.1 µM), for the others: at the highest dose activity, negative = inhibition, usual class: inhibitors; actives 1.2% (n = 410,000); also: potency is read from the fitted curve at half-maximal effect; % is scaled to controls: 0 for no effect and ±100 for the full control effect; nearly all actives have a fitted effect of over 65% in size
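Using HEPG2 CAGA-GFP reporter cells at 1000 cells/well, we pinned test compounds, stimulated with recombinant TGF-beta (500 pg/mL final) and measured total well GFP after 18 h.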
Giardia kill – Giardia lamblia killing; Giardia lamblia trophozoite viability; activity change, % at 7.66 µM, hits read low; actives 0.15% (n = 340,000); AID 540267; in the data active = activity change below about -80%; inconclusive = between about -30% and that limit;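 also: parasites exposed to compound for two days anaerobically before the ATP read; % is scaled to controls: 0 for no effect and ±100 for the full control effect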
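Viability, read as ATP luminescence: trophozoites at 100 cells/well, compound added, 48 hrs anaerobic at 37 deg C, then 15-30 min room-temperature development before reading.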
IL1B secr inh – blocks inflammasome-driven IL-1 beta release; THP-1 LPS/ATP IL-1B secretion, AlphaLISA, 16 h; active compounds read low; activity change, % at 57.5 µM; actives 4.7% (n = 360,000); in the data active = activity change below about -50%; inconclusive = mostly about -30% to -49%; also: % is scaled to controls: 0 for no effect and ±100 for the full control effect
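THP-1 cells pretreated 1 hr with compounds (up to 57.5 uM final), then stimulated with LPS (250 ng/mL final) plus ATP (1.25 mM final); secreted IL-1B measured by AlphaLISA after 16 hr, decreased signal indicating inhibition.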
An asterisk follows results filed as active; i = inactive; ? = inconclusive; . = no result given; [ ] = dose if it differs, or a comment. Unless noted, calls follow the shape of the dose curve; as a rule, active = well fitted curve in the direction sought with a large enough effect; inconclusive = small, poorly fitted or top-dose-only effect, or another doubt; inactive = no such curve, though single readings can be large; an effect the other way counts as inactive or inconclusive.

SMILES | HT1080 IDH1KD tx | HT1080NT lethal | HepG2 tox | TGFb SMAD3 inh | Giardia kill | IL1B secr inh
COc1ccc(C(CNC(=O)c2ccc(-c3ccccc3)cc2)N(C)C)cc1OC (stereo unspecified) | 21µM* | 18µM* | -24% | -2% | -25 | ?
OCCNCc1ccc(OCc2ccc(Cl)cc2Cl)cc1 | 21µM* | ? | 22µM* | ? | -8 | -98*
Cc1ccc(C(=O)N2CCN=C2SCc2ccc([N+](=O)[O-])cc2)cc1 | -13% | -5% | 2% | -24% | 7 | ?
O=C1CC(c2cccc(O)c2)Oc2ccccc21 (stereo unspecified) | -5% | 1% | -15% | -28% | -3 | -83*
COc1ccc(-c2noc(CCC(=O)Nc3cccnc3)n2)cc1OC | -1%[9.24 µM] | -2% | -4% | 4% | -15 | -11
Cc1cc(O)c(C(C)C)cc1NC(=O)Nc1cc(Cl)ccc1Cl | -11% | -19% | -1% | -3% | 6 | 25
COc1ccccc1C(=O)N/N=C(\C)CC(=O)Nc1ccc2c(c1)OCCO2 | -3% | -7% | 5% | 8% | ? | 16
CCOc1ccc(Nc2cc(C)nc3c(C)cccc23)cc1 | ? | ? | -3% | ? | 3 | -63*
Cc1nn(CCCC(=O)NCc2ccc(Cl)cc2)c(C)c1[N+](=O)[O-] | 9% | 0% | -10% | -16% | -4 | -24
Cc1cc(C(=O)Nc2ccc3c(c2)OCO3)no1 | 21µM* | ? | -15% | -3% | -9 | -16
CCOC(=O)C1=CC[C@@H](c2ccccc2)N(S(=O)(=O)c2ccc(C)cc2)[C@H]1C#N | ? | 16µM* | -65% | ? | . | -25
CC1CCN(Cc2c(C(=O)N3CCc4ccccc4C3)nc3ccc(Cl)cn23)CC1 | -7% | -8% | -21% | -7% | 13 | 26
COc1ccc(Br)cc1C(=O)Nc1ccccc1N1CCN(C(=O)c2ccccc2)CC1 | -21% | -9% | -1% | -27% | 42 | -63*
Cc1ccc(/C=N/NC(=O)c2cc(C)oc2C)cc1 | 21µM* | ? | -60% | 2% | 2 | -7
Cc1ccc(NC(=O)CSc2nnc(-c3ccoc3C)n2CCCN(C)C)cc1Cl | -17% | -16% | -5% | 12% | 16 | -61*
Cc1onc(-c2ccccc2Cl)c1C(=O)Oc1cccc2cccnc12 | 23µM* | -3% | -29% | ? | -3 | 0
CCOc1ccc(-c2nn3c(-c4cc(-c5ccccc5)n[nH]4)nnc3s2)cc1 | . | . | -13% | -8% | 63 | .
CC(C)(C)c1ccc(C(=O)N/N=C/c2ccccn2)cc1 | ? | ? | -14% | ? | -1 | 161
Cc1cccc(OCC(=O)NCc2ccccc2)c1 | 14% | 16% | -15% | 2% | -17 | -3
Cc1ccc(Nc2nc(-c3ccc(O)c(O)c3)cs2)nc1 | 23µM* | ? | -28% | ? | 0 | -77*
CC(C)(Oc1ccc(CCNC(=O)c2ccc(-c3ccccc3)o2)cc1)C(=O)O | -1% | 0% | 6% | ? | -17 | 15
Cc1cccc(N2CCN(C(=O)c3[nH]c(C(F)(F)F)nc3-c3ccccc3)CC2)c1C | 0.58µM* | ? | -6% | ? | . | 128
CCOC(=O)C1=CN(Cc2ccco2)S(=O)(=O)NC1c1ccc(F)c(Cl)c1 (stereo unspecified) | -1% | -4% | -5% | -19% | 23 | -1
CCC(C)c1ccccc1NC(=O)C(C)NCCN(C)C (stereo unspecified) | 12% | 0% | 24% | -11% | 2 | 4
COc1ccc(NC(=O)OCCn2c([N+](=O)[O-])cnc2C)cc1 | 24% | ? | -2% | -5% | -87* | 0
SMILES | HT1080 IDH1KD tx | HT1080NT lethal | HepG2 tox | TGFb SMAD3 inh | Giardia kill | IL1B secr inh
CC(=O)Nc1cccc(-c2cc(NC(C)=O)c3ncc(-c4cccc(C(C)=O)c4)n3c2)c1 | ? | -1% | -4% | -21% | . | 22
Cc1ccc(S(=O)(=O)Nc2ccc3c4c(cccc24)CC3)c(C)c1 | 10µM* | 21µM* | -5% | ? | -2 | 45
CCOc1ccc(-c2nc(SCC(=O)Nc3ccc4c(c3)OCCO4)c(-c3ccc(F)cc3)[nH]2)cc1 | . | . | 13µM* | ? | . | .
CC(=O)Nc1ccc2c(c1)Cc1ccc(Cl)cc1-2 | -17% | -10% | -17% | 0% | 3 | 5
C[C@H](NC(=O)c1nc[nH]c1C(=O)N[C@@H](Cc1ccccc1)C(=O)OC(C)(C)C)C(=O)OC(C)(C)C | ? | ? | 16µM* | ? | 10 | -11
COc1ccc(Br)cc1CSC(=N)N | -16% | -15% | -14% | -6% | -1 | -88*
O=c1c2ccccc2nc2n1CCN2Cc1ccc(Cl)cc1 | -23% | ? | -9% | ? | -15 | -78*
O=C(c1cc(C2CC2)nn1-c1ccccc1)N1CCN(c2ccccn2)CC1 | -1% | 4% | -3% | 11% | 4 | -63*
CC(O)(c1ccccc1)c1nc(/C=C/c2ccccc2)cs1 (stereo unspecified) | ? | ? | -27% | -19% | . | 0
CCc1ccc(NC(=O)c2ccc3c(O)c(S(=O)(=O)c4ccc(Cl)cc4)c(=O)[nH]c3c2)cc1 | . | . | 3% | 6% | . | .
Cc1ccc2oc(-c3cccc(NC(=O)Cc4ccc(Cl)cc4)c3)nc2c1 | . | . | -4% | -4% | . | .
CCS(=O)(=O)/N=C(\N)c1ccccc1 | 18% | ? | 6% | 7% | 8 | 9
O=C(c1cccc(Br)c1)c1coc2ccc(O)cc12 | 1% | -2% | -23% | -27% | 4 | -9
O=[N+]([O-])/C=C/c1cn(Cc2ccc(Cl)cc2)c2ccccc12 | -18% | 16µM* | 3.5µM* | -41% | -13 | ?
COc1ccc(CN(C)C(=O)c2ccc3ccccc3n2)cc1F | -12% | -16% | 6% | 12% | -7 | -3
CCOC(=O)Cc1ccc(NC(=O)c2ccc(C(C)(C)C)cc2)cc1 | ? | -29% | -57% | -17% | ? | -56*

Assay outcomes as filed in PubChem BioAssay.
